From PubChem
USP17 block: human USP17-like deubiquitinase inhibition | purified USP17, Ub-rhodamine cleavage fluorescence, 3 h | inhibition, % at 50 µM | 6.5% of 47,000 active
USP30 block: human USP30 deubiquitinase inhibition | Q70CQ3 | purified USP30, Ub-rhodamine cleavage fluorescence | inhibition, % at 25 µM | 5.3% of 47,000 active
Target sequence (Q70CQ3 whole entry, looked up): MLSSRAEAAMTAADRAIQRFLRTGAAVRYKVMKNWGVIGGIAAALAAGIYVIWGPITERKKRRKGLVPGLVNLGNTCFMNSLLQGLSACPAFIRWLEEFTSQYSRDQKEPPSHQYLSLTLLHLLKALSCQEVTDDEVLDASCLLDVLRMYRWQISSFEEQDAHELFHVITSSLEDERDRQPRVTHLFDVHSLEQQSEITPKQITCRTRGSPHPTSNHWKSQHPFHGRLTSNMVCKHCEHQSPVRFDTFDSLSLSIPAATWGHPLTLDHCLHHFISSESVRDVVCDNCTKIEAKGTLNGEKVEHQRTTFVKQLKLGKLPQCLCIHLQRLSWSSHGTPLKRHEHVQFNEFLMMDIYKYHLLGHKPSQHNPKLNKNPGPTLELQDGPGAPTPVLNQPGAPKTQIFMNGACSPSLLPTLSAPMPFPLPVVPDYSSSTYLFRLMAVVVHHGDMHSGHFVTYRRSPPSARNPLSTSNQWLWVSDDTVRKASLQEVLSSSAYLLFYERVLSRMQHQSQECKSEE
USP28 block: inhibitors of human USP28 deubiquitinase | 3% of 47,000 active | AID 1645857 | purified USP28, Ub-rhodamine cleavage fluorescence, 30 min | inhibition, % at 25 µM
OTUD3 block: human OTUD3 deubiquitinase inhibition | purified OTUD3, Ub-rhodamine fluorescence, 2 h | inhibition, % at 25 µM | 0.7% of 47,000 active
A number is an active result; . = inactive; / = no result shown. In the library only some 11% were active in any assay of this set; here they are far more common. No stated cut-off is given here; in the data, active means inhibition above about 30%; inactive means the rest.

SMILES	USP17 block	USP30 block	USP28 block	OTUD3 block
O=S(=O)(c1cccc(Cl)c1)N1CCN(c2cc(-c3ccncc3)[nH]n2)CC1	.	.	.	.
CCOc1ccc(-n2c(=O)c3sccc3n(CC(=O)Nc3cccc(C)c3)c2=O)cc1	.	.	.	.
O=C(CSc1nc(-c2ccccc2)c2ccccc2n1)NCc1ccc(C(=O)O)cc1	.	32	.	.
COc1ccccc1NC(=O)c1ccc(-c2csc(C)n2)cc1	41.1	/	/	.
COc1ccc(NC(=O)c2ncoc2-c2cccs2)c(OC)c1	46.4	.	.	.
CSCCC(NC(=O)COc1ccc(Cl)cc1)c1nc2ccccc2[nH]1 (centres undefined)	/	.	.	.
O=C(c1ccc(F)cc1Cl)N1CCN(C(=O)c2cnn3ccccc23)CC1	.	.	.	.
O=C(NCc1ccncc1)c1nc(-c2ccc3[nH]ccc3c2)no1	.	.	.	.
COc1ccc(CNC(=O)Cn2c(=O)cc(-c3ccccc3)c3c(C)nn(-c4ccccc4)c32)cc1	.	31	.	.
COc1ccc(CNC(=O)c2ncoc2-c2ccc(OC)cc2)cc1	.	.	.	.
CCCCN1CCN(c2ccc3c(c2)OCO3)C1=O	.	.	36.9	.
Cc1ccc(CNC(=O)c2cnn(-c3ccc([N+](=O)[O-])cc3)c2C2CCNCC2)cc1	.	44	.	.
Cc1nn(-c2ccccc2)c2[nH]c(=O)c(CNc3ccccc3)cc12	.	.	.	.
O=C(Nc1ccc(S(=O)(=O)N2CCCCC2c2cccnc2)cc1)c1ccc2c(c1)OCO2 (centres undefined)	.	44.2	41.0	.
Cc1cc(C)c(C#N)c(SCC(=O)Nc2ccc3c(c2)OCO3)n1	.	.	.	.
O=C(Cn1c(=O)n(Cc2ccc3c(c2)OCO3)c(=O)c2ncccc21)c1ccccc1	.	54	.	.
CC(=O)Nc1cccc(Nc2c(C(=O)N3CCCC3)cnc3nc(C)ccc23)c1	.	.	.	.
CCOC(=O)c1ccc(NC(=O)C2CCCN(S(=O)(=O)N3CCCCCC3)C2)cc1 (centres undefined)	41	.	.	.
O=C(Cn1ccc2ccn(Cc3ccccc3)c2c1=O)Nc1cccc(F)c1	49	.	.	.
Cc1cccc(-n2c(Cc3cc(=O)[nH]c(=O)[nH]3)nnc2SCC(=O)NCc2ccccc2Cl)c1	.	30.9	.	.
Cc1c(C(=O)NCc2ccc(Cl)cc2)sc2ncnc(N3CCCC3)c12	.	43	31	.
O=C1c2ccccc2NC2(C(=O)Nc3ccc(Br)cc32)N1c1ccccc1 (centres undefined)	.	.	85.6	76.3
COc1ccc(C)cc1S(=O)(=O)NNc1nc(C)cc(C)n1	34	.	.	.
O=C(NCc1ccccc1Cl)c1nc(-c2ccc3[nH]ccc3c2)no1	49	47	.	.
COc1ccc2[nH]cc(S(=O)(=O)c3ccc(C)c(F)c3)c(=O)c2c1	59.1	42.6	.	.
SMILES	USP17 block	USP30 block	USP28 block	OTUD3 block
CC1=CC(=O)CC(C)(C)C1(O)/C=C/C(C)=C\C(=O)O (centres undefined)	.	.	.	.
CN(C)C=Nc1c(C#N)cnn1-c1ccc([N+](=O)[O-])cc1	.	74	.	.
Cc1ccc(C)c(OCCOCCN2CCNCC2)c1C	.	.	.	.
Cc1ccc(C)c(Cn2nnc3c(=O)[nH]c(C4CCN(S(=O)(=O)c5ccccc5C(F)(F)F)CC4)nc32)c1	.	.	.	.
Cc1ccc(S(=O)(=O)N2CC(C)C(=O)Nc3ccccc32)cc1 (centres undefined)	.	.	.	.
CCN1CCc2nc(NC(=O)COc3c(Cl)cccc3Cl)sc2C1	37	.	.	.
COc1ccc(C(=O)NCC(=O)Nc2nc3ccccc3[nH]2)cc1	.	.	.	.
Cc1ccc(NC(=O)C2CCN(C3=NS(=O)(=O)c4ccccc43)CC2)c(O)c1	.	.	.	.
COc1ccc(S(=O)(=O)N(CC(=O)Nc2cccnc2)c2ccc(F)cc2)cc1OC	.	.	.	.
COc1ccc(CNC(=O)CN(c2ccccc2)S(=O)(=O)c2ccc(F)cc2)cc1OC	.	.	.	.
c1cncc(CNc2ncnc3c2sc2nc(N4CCOCC4)c4c(c23)CCC4)c1	32	.	.	.
CCN(CC)C(=O)CC[C@H]1CNC(=O)[C@@H]2[C@@H](CCN2C2CCOCC2)N1C	.	.	.	.
Cc1ccccc1NC(=O)Nc1ccccc1OCc1cc(=O)n2cccc(C)c2n1	46.7	42.8	.	39.6
COc1ccc(OC)c(NC(=O)CNC(c2ccccc2)c2ccccc2)c1	.	33	.	.
O=C(c1cccc(S(=O)(=O)N2CCOCC2)c1)N1CCN(Cc2ccncc2)CC1	.	.	.	.
O=C1CC(c2ccco2)Cc2[nH]c(=O)c(C(=O)Nc3ccc(Cl)cc3)cc21 (centres undefined)	60	.	35	.
COc1ccc(OCC(=O)Nc2cc(F)c3nc(N4CCOCC4)ccc3c2)cc1	.	.	.	.
CC(C)c1cc(NCc2ccccc2)n2nc(-c3cccnc3)nc2n1	.	55	.	.
COc1cccc(CC(=O)N[C@@H](C)c2nc3cc(-c4ccc(F)cc4)ncn3n2)c1	.	.	.	.
CCCCN1CCC(N2CCN(C(=O)c3ccoc3C)CC2=O)CC1	.	.	.	.
CSc1nc(Cc2ccc(Cl)cc2)nc2ccccc12	.	.	55.5	.
O=c1[nH]c2ccccc2c(=O)n1CCc1nc(-c2ccncc2)no1	.	.	.	.
C[C@H]1[C@H](C)CCC23CC[C@]4(C)[C@@](C=CC5[C@@]6(C)CC[C@H](O)C(C)(C)[C@@H]6CC[C@]54C)(OC2=O)[C@H]13 (some centres undefined)	50.3	56.2	38.4	32.0
CCn1ccc2c(cc(C(=O)Nc3cc(F)ccc3F)n2C)c1=O	/	.	70.0	.
OCC1CSC(c2ccccc2O)=N1 (centres undefined)	30	.	.	.
SMILES	USP17 block	USP30 block	USP28 block	OTUD3 block
Cc1cc(=O)oc2c1c(C)nn2-c1ccc([N+](=O)[O-])cc1	.	.	.	.
Cc1c(OCc2ccc(Cl)cc2Cl)ccc2c1OC(C)(C)CC2=O	.	.	.	.
Cc1ccc(-n2ncc3c(N4CCC(C)CC4)ncnc32)cc1Cl	.	.	.	.
Cc1cc(=O)c2cc(C(=O)Nc3ccccc3F)ccc2[nH]1	/	.	.	.
Cc1ccc(-c2cc(-c3ccc(F)cc3)[nH]c(=O)c2C#N)cc1	67	/	/	.
Cc1cc(C(=O)N2CCc3nc(C(=O)Nc4cccnc4)sc3CC2)n[nH]1	.	.	.	.
COc1ccc(C2C(C(=O)Nc3ccccc3OC)=C(C)Nc3nnnn32)cc1Br (centres undefined)	74	.	.	.
CCC(=O)c1c(-c2ccccc2)c2c3n(c(-c4ccccc4)cn13)CCCC2	.	.	.	.
O=C1CN(C(=O)COC(=O)CCCN2C(=O)c3cccc4cccc(c34)C2=O)c2ccccc2N1	62	49	46	.
COc1cnc(CSc2ccc(C)cc2)cc1OCC(=O)Nc1ccccc1	.	35.6	.	.
O=C(COc1nc2ccccc2nc1N1CCOCC1)Nc1ccc(F)cc1	.	38	.	.
COc1ccccc1N1CCN(C(=O)/C=C/c2ccc(OCc3ccc(Cl)cc3Cl)cc2)CC1	.	31	.	.
COc1cc2c(c(OCC(=O)Nc3ccc4c(c3)OCCO4)c1)C(=O)O[C@@H](C)CCCC(=O)CCCCC2	.	51.3	.	.
Cc1nn(-c2nc3ccccc3o2)c2c1C(c1ccccc1[N+](=O)[O-])CC(=O)N2 (centres undefined)	.	.	.	.
